AMA1 RON2 block: inhibitors of Plasmodium falciparum AMA1-RON2 interaction | actives 0.2% (n = 360,000) | AID 720542 | AlphaScreen AMA1-biotinylated RON2 peptide binding | Potency, µM (top dose mostly 58.2 µM), actives largely listed as inhibitors; also: nearly all actives have a fitted effect of over 45% in size
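AMA1 (3D7) with his tag at 25 nM final met compounds first, then biotinylated RON2 peptide at 25 nM; detection used donor plus acceptor beads, 10 µg/mL apiece, read by AlphaScreen after 30 min at room temperature.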
Pf growth 96h: P. falciparum growth inhibition at 96 hour, primary screen for plastid delayed-death inhibitors. P. falciparum luciferase reporter growth, 96 h. Potency, µM (titrated, usually from 28.7 µM), hits mostly inhibitors. actives 6.9% (n = 320,000). AID 504834
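Erythrocytes infected with luciferase-expressing P. falciparum were dispensed at 2% hematocrit and 0.05% parasitemia (final), then incubated with compounds 96 hours at 37 C in 5% CO2. Luminescence after detection reagent addition reported growth.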
HCV inhibitor: blocks hepatitis C virus | Huh7.5.1 HCVcc-Cre infection, luciferase reporter, 44 h | Potency, µM (highest dose often 41.8 µM), actives largely listed as inhibitors | actives 3.4% (n = 340,000) | AID 651820
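Seed cells (1,000/well) for 4 h; treat with compound and infect with HCVcc-Cre, moi about 0.5. Incubate 44 h, then detect luciferase activity.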
Cycloheximide cs: counter-screen hit for Shiga toxin inhibitors, cycloheximide | AID 2314 | max response, % | cell reporter, cycloheximide protein synthesis inhibition counterscreen | actives 12% (n = 300,000); in the data active = max response mostly above about 13%, no sharp cut-off; inactive = mostly below about 14%; also: read at 38.3 µM for the half of the compounds with a filed dose
Pf growth 48h: P. falciparum growth inhibition at 48 hours (one generation). P. falciparum luciferase growth in erythrocytes, 48 h. Potency, µM (top dose mostly 28.7 µM), usual class: inhibitors. actives 5.9% (n = 310,000). AID 504832
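In quantitative HTS format, infected erythrocytes bearing luciferase-reporter parasites were treated for a single generation at 37 C. Luminescence after adding detection reagent served as the growth measure.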
Shiga inhibitor: inhibitors of Shiga toxin in Vero cells | Vero cells, Shiga toxin protein synthesis inhibition reporter | inhibition, % at 38.7 µM | actives 9.2% (n = 290,000) | AID 2315; in the data active = inhibition mostly above about 28%, no sharp cut-off; inactive = mostly below about 43%
A number is an active result; – = inactive; ? = inconclusive; · = no result given; + = active, no number; [ ] = dose if it differs, or a comment. In the library only some 21% were active in any assay of this set; here they are far more common. Unless noted, calls follow the shape of the dose curve; as a rule, active = well fitted curve in the direction sought with a large enough effect; inconclusive = small, poorly fitted or top-dose-only effect, or another doubt; inactive = no such curve, though single readings can be large; an effect the other way counts as inactive or inconclusive.

SMILES | AMA1 RON2 block | Pf growth 96h | HCV inhibitor | Cycloheximide cs | Pf growth 48h | Shiga inhibitor
COc1ccc(C(=O)Nc2ccc(F)cc2F)cc1OC | – | ? | – | – | – | –
NCCc1c(Cc2ccccc2)[nH]c2ccccc12 | – | · | – | · | · | ·
COc1ccc(NS(=O)(=O)c2cccc(NC(=O)c3ccc(S(=O)(=O)N4CCCCCC4)cc3)c2)cc1 | – | 13.1µM | ? | – | ? | –
Nc1nc(-c2ccco2)c(-c2ccco2)s1 | – | ? | ? | – | ? | –
COc1ccc(F)c(-c2nc(CN3CCN(C(=O)c4ccco4)CC3)c(C)o2)c1 | – | – | – | – | – | –
CC(C)CN(Cc1cc2ccccc2[nH]c1=O)C(=O)c1cccnc1 | – | –[5.75 µM] | – | – | – | –
C[C@H](CO)N1C[C@H](C)[C@H](CN(C)C(=O)OCc2ccccc2)OCc2cnnn2CCCC1=O | – | · | · | · | · | ·
CCn1cc(/C=C(\NC(=O)c2ccccc2)C(=O)NCCN2CCOCC2)c2ccccc21 | – | · | · | · | · | ·
Cc1ccsc1/C=C/c1ccc2ccccc2n1 | – | – | – | 28 | – | 67
COc1cnc(-c2ccccn2)nc1Sc1c(Cl)cccc1Cl | – | 2.1µM | ? | – | 1.7µM | –
CCN(Cc1ccccc1)c1ccccc1 | – | · | – | · | · | ·
O=C(CSc1ccc(Cl)cc1)Nc1ccc(N2CCN(C(=O)c3ccc(Cl)cc3)CC2)cc1 | – | ? | – | – | – | –
O=C(COc1ccc2ccccc2c1)Nc1ccncc1 | – | ? | ? | 27 | – | 27
CCC(Sc1nc2sc(C(=O)OC)c(C)c2c(=O)n1N)C(=O)NCC1CCCO1 (stereo not drawn) | – | 4.7µM | – | – | ? | –
Cc1ccc(-c2nnc(N(C)C(=O)c3ccccn3)s2)cn1 | – | ? | – | 13 | – | –
O=C(c1ccc(F)cc1)C(CCCCCC(CN1CCOCC1)C(=O)c1ccc(F)cc1)CN1CCOCC1 (stereo not drawn) | – | 9.3µM | ? | – | ? | –
COc1ccc(-c2nc(CN3CCN(Cc4ccccc4)CC3)c(C)o2)cc1 | – | – | – | – | ? | –
O=c1[nH]cnc2c1c(-c1ccccc1)cn2-c1cccc(Cl)c1 | – | ? | – | – | – | –
O=C(N/N=C/c1ccco1)c1cccc(NC(=O)c2cccc(Cl)c2)c1 | – | – | – | 41 | – | 81
CC1CCN(CCNC(=O)c2ccc3c(=O)n(Cc4ccc(Cl)cc4)c(=S)[nH]c3c2)CC1 | – | – | 6.3µM | – | 3.7µM | –
CCCCCCCC[n+]1c(C)n(-c2ccccc2)c2ccc(NC(C)=O)cc21 | – | – | 14µM | – | ? | –
Cc1ccc(CNC(=O)C(=O)NCC2OCCCN2S(=O)(=O)c2ccc(F)cc2)cc1 (stereo not drawn) | – | – | · | – | – | –
Cc1ccn2c(c1)nc(=S)n2C(=O)c1ccccc1 | – | – | – | 114.2 | – | 121.1
Cc1c(NS(C)(=O)=O)cccc1-c1nc2cccnc2s1 | – | – | – | 32 | – | 154
Cn1c(=O)c(C(=O)COC(=O)c2cc(-c3ccco3)nc3ccccc23)c(N)n(CC2CC2)c1=O | · | 8.3µM | –[8.37 µM] | 22 | ? | –
SMILES | AMA1 RON2 block | Pf growth 96h | HCV inhibitor | Cycloheximide cs | Pf growth 48h | Shiga inhibitor
Cc1[nH]c2ccc(C(=O)OC(C)C(=O)N(C)c3ccccc3)cc2c1C (stereo not drawn) | – | ? | ? | · | ? | ·
COc1ccc(C(C(=O)NCc2ccccc2)n2c(=O)c(-c3ccco3)nc3ccccc32)cc1 (stereo not drawn) | – | · | · | · | · | ·
CSC1=NCCN1C(=O)Cc1ccc(-c2ccccc2)cc1 | – | – | ? | – | – | 42
O=C(NCc1cccnc1)c1cn(-c2ccccc2)nc1-c1ccccc1 | – | – | – | 21 | – | –
CCOc1ccc2[nH]c(C(=O)N/N=C/c3cc(OC)c(OC)c(OC)c3)cc2c1 | – | 12µM | ? | – | · | –
O=C(Nc1ccccc1)N1CCSc2cc(Cl)ccc21 | – | ? | – | – | – | –
COc1ccccc1Cn1c(=S)[nH]c2cc(C(=O)NCCN3CCOCC3)ccc2c1=O | – | – | ? | – | 10µM | –
Cc1ccc(C(=O)n2nc(-c3ccccc3)nc2NCc2ccco2)cc1 | – | – | – | 18.6 | – | –
Cc1ccc(CNCC(O)(c2ccccc2)c2ccc(F)cc2)cc1 (stereo not drawn) | – | – | – | – | ? | –
On1c(-c2ccc(Cl)cc2)nc2ccccc21 | – | ? | – | 43 | – | 63
Cc1cc(C)c(C#N)c(OCC2CCCO2)n1 (stereo not drawn) | – | · | · | · | · | ·
O=C(COc1ccccc1)Nc1ccncc1 | – | – | – | – | – | –
CCOC(=O)c1sc(=S)n(-c2ccc(F)c(F)c2)c1N | – | ? | – | – | – | –
COC(=O)c1ccc(CS(=O)(=O)c2ccc(F)cc2)o1 | – | 5.2µM | – | – | – | –
CC(=O)N(c1ccccc1)c1nc2ccccc2s1 | – | · | ? | · | · | ·
CCOc1ccccc1N1CCN(C(=O)c2cc(-c3cccnc3)nc3c(Cl)cccc23)CC1 | – | – | – | – | 3.29µM | –
COc1cc(Br)cc(C(=O)N2CCc3ccccc32)c1OC | – | · | · | · | · | ·
Cc1ccc(-c2nnc(N(C)C(=O)C3CCCO3)s2)cn1 (stereo not drawn) | – | ? | – | – | – | –
CC(c1ccco1)N(C(=O)c1cccc(Br)c1)c1ccccn1 (stereo not drawn) | – | – | – | – | – | –
CCOC(=O)C1CCCN(C(=O)CSc2ccccc2)C1 (stereo not drawn) | – | – | – | 43 | – | 64
N/C(=N\OC(=O)c1ccccc1)c1ccncc1 | – | ? | – | 45.7 | – | 87.2
COc1ccc(NS(=O)(=O)c2ccc(NC(=O)Cc3cccs3)cc2)cc1 | – | ? | – | – | – | –
O=C(CCNC(=O)c1ccccc1)NCCc1ccc(Cl)cc1 | – | – | – | – | – | –
COc1cccc(CNc2ccc(Br)cn2)c1O | – | – | – | 43 | – | 72
Nc1ccccc1/C=C/c1ccccc1N | – | · | ? | · | · | ·
N#Cc1cccc(NC(=O)c2cc(C3CCCCN3C(=O)c3cccs3)on2)c1 (stereo not drawn) | – | · | · | · | · | ·
CCOc1ccc(NC(C)c2cc(Cl)ccc2O)cc1 (stereo not drawn) | – | – | – | – | – | –
OC(CNCc1ccccc1)(c1ccccc1)c1ccccc1 | – | 8.3µM | – | – | 13µM | –
